{
  "source": "the supplement of paper PMC6897291",
  "system": "RIVA",
  "assay": "growth inhibition by drug plus 177Lu-lilotomab satetraxetan (1 - RLU/untreated control) (fraction); higher = stronger inhibition",
  "conditions": "177Lu-lilotomab satetraxetan 0.5 ug/ml",
  "experimental": "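RIVA (RI-1) ABC-DLBCL cells were pretreated or not for 18 h with 0.5 ug/ml 177Lu-lilotomab satetraxetan (600 MBq/mg), washed and seeded (3000 cells/well) on 384-well plates pre-printed with the Selleck Cambridge Cancer Compound library. Viability was read by RealTime-Glo luminescence on days 3-6 after seeding. Effect = 1 - RLU/mean RLU of the 48 untreated no-drug control wells per plate; Bliss score = (M-E)/(1-Fa).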",
  "data": [
    {"smiles": "NC(=O)Nc1sc(-c2ccc(F)cc2)cc1C(N)=O", "values": [
      {"measurement": "growth inhibition by drug plus 177Lu-lilotomab satetraxetan", "setting": "10 nM, time (day): 3", "result": 0.484},
      {"measurement": "growth inhibition by drug plus 177Lu-lilotomab satetraxetan", "setting": "10 nM, time (day): 4", "result": 0.574},
      {"measurement": "growth inhibition by drug plus 177Lu-lilotomab satetraxetan", "setting": "10 nM, time (day): 5", "result": 0.584},
      {"measurement": "growth inhibition by drug plus 177Lu-lilotomab satetraxetan", "setting": "10 nM, time (day): 6", "result": 0.586},
      {"measurement": "growth inhibition by drug plus 177Lu-lilotomab satetraxetan", "setting": "100 nM, time (day): 3", "result": 0.259},
      {"measurement": "growth inhibition by drug plus 177Lu-lilotomab satetraxetan", "setting": "100 nM, time (day): 4", "result": 0.411},
      {"measurement": "growth inhibition by drug plus 177Lu-lilotomab satetraxetan", "setting": "100 nM, time (day): 5", "result": 0.413},
      {"measurement": "growth inhibition by drug plus 177Lu-lilotomab satetraxetan", "setting": "100 nM, time (day): 6", "result": 0.434}
    ]},
    {"smiles": "CN(C)CCOc1ccc(-c2nc(-c3ccncc3)c(-c3ccc4c(c3)CC/C4=N\\O)[nH]2)cc1", "values": [
      {"measurement": "growth inhibition by drug plus 177Lu-lilotomab satetraxetan", "setting": "10 nM, time (day): 3", "result": 0.358},
      {"measurement": "growth inhibition by drug plus 177Lu-lilotomab satetraxetan", "setting": "10 nM, time (day): 4", "result": 0.494},
      {"measurement": "growth inhibition by drug plus 177Lu-lilotomab satetraxetan", "setting": "10 nM, time (day): 5", "result": 0.536},
      {"measurement": "growth inhibition by drug plus 177Lu-lilotomab satetraxetan", "setting": "10 nM, time (day): 6", "result": 0.556},
      {"measurement": "growth inhibition by drug plus 177Lu-lilotomab satetraxetan", "setting": "100 nM, time (day): 3", "result": -0.0096},
      {"measurement": "growth inhibition by drug plus 177Lu-lilotomab satetraxetan", "setting": "100 nM, time (day): 4", "result": 0.315},
      {"measurement": "growth inhibition by drug plus 177Lu-lilotomab satetraxetan", "setting": "100 nM, time (day): 5", "result": 0.378},
      {"measurement": "growth inhibition by drug plus 177Lu-lilotomab satetraxetan", "setting": "100 nM, time (day): 6", "result": 0.441}
    ]},
    {"smiles": "CC(=O)O[C@]1(C(C)=O)CC[C@H]2[C@@H]3C=C(C)C4=CC(=O)CC[C@]4(C)[C@H]3CC[C@@]21C", "note": "[Megestrol Acetate]", "values": [
      {"measurement": "growth inhibition by drug plus 177Lu-lilotomab satetraxetan", "setting": "10 nM, time (day): 3", "result": 0.408},
      {"measurement": "growth inhibition by drug plus 177Lu-lilotomab satetraxetan", "setting": "10 nM, time (day): 4", "result": 0.529},
      {"measurement": "growth inhibition by drug plus 177Lu-lilotomab satetraxetan", "setting": "10 nM, time (day): 5", "result": 0.546},
      {"measurement": "growth inhibition by drug plus 177Lu-lilotomab satetraxetan", "setting": "10 nM, time (day): 6", "result": 0.551},
      {"measurement": "growth inhibition by drug plus 177Lu-lilotomab satetraxetan", "setting": "100 nM, time (day): 3", "result": 0.497},
      {"measurement": "growth inhibition by drug plus 177Lu-lilotomab satetraxetan", "setting": "100 nM, time (day): 4", "result": 0.522},
      {"measurement": "growth inhibition by drug plus 177Lu-lilotomab satetraxetan", "setting": "100 nM, time (day): 5", "result": 0.525},
      {"measurement": "growth inhibition by drug plus 177Lu-lilotomab satetraxetan", "setting": "100 nM, time (day): 6", "result": 0.508}
    ]},
    {"smiles": "O=C(Nc1cccnc1)N1CCC(Cc2cccc(Oc3ccc(C(F)(F)F)cn3)c2)CC1", "values": [
      {"measurement": "growth inhibition by drug plus 177Lu-lilotomab satetraxetan", "setting": "10 nM, time (day): 3", "result": 0.71},
      {"measurement": "growth inhibition by drug plus 177Lu-lilotomab satetraxetan", "setting": "10 nM, time (day): 4", "result": 0.692},
      {"measurement": "growth inhibition by drug plus 177Lu-lilotomab satetraxetan", "setting": "10 nM, time (day): 5", "result": 0.714},
      {"measurement": "growth inhibition by drug plus 177Lu-lilotomab satetraxetan", "setting": "10 nM, time (day): 6", "result": 0.718},
      {"measurement": "growth inhibition by drug plus 177Lu-lilotomab satetraxetan", "setting": "100 nM, time (day): 3", "result": 0.554},
      {"measurement": "growth inhibition by drug plus 177Lu-lilotomab satetraxetan", "setting": "100 nM, time (day): 4", "result": 0.566},
      {"measurement": "growth inhibition by drug plus 177Lu-lilotomab satetraxetan", "setting": "100 nM, time (day): 5", "result": 0.583},
      {"measurement": "growth inhibition by drug plus 177Lu-lilotomab satetraxetan", "setting": "100 nM, time (day): 6", "result": 0.595}
    ]},
    {"smiles": "Cc1nc(N)sc1-c1ccnc(Nc2ccc(N3CCOCC3)cc2)n1", "values": [
      {"measurement": "growth inhibition by drug plus 177Lu-lilotomab satetraxetan", "setting": "10 nM, time (day): 3", "result": 0.375},
      {"measurement": "growth inhibition by drug plus 177Lu-lilotomab satetraxetan", "setting": "10 nM, time (day): 4", "result": 0.481},
      {"measurement": "growth inhibition by drug plus 177Lu-lilotomab satetraxetan", "setting": "10 nM, time (day): 5", "result": 0.505},
      {"measurement": "growth inhibition by drug plus 177Lu-lilotomab satetraxetan", "setting": "10 nM, time (day): 6", "result": 0.525},
      {"measurement": "growth inhibition by drug plus 177Lu-lilotomab satetraxetan", "setting": "100 nM, time (day): 3", "result": 0.398},
      {"measurement": "growth inhibition by drug plus 177Lu-lilotomab satetraxetan", "setting": "100 nM, time (day): 4", "result": 0.486},
      {"measurement": "growth inhibition by drug plus 177Lu-lilotomab satetraxetan", "setting": "100 nM, time (day): 5", "result": 0.498},
      {"measurement": "growth inhibition by drug plus 177Lu-lilotomab satetraxetan", "setting": "100 nM, time (day): 6", "result": 0.487}
    ]}
  ]
}
